The supplement of paper PMC10338343
± gives the standard deviation.

The sequences below were run on MILI (PIWIL2) piRISC loaded with L1MC piRNA (26 nt) (assay: pre-steady-state target cleavage rate (min^-1); guide: L1MC piRNA 5'p-UAACUAAAUACUAUGCAAGCUGUAGG; MIWI and MILI are mouse PIWI proteins and EfPiwi is from a freshwater sponge; tags in brackets are library labels; higher = faster piRNA-guided slicing of the target). Settings: auxiliary factor: 500 nM mouse GTSF1.
Method in brief: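 The method was Cleave-'n-Seq, in which uncleaved targets from a transcribed, DNA-blocked target RNA library were sequenced after exposure to active affinity-purified piRISC carrying one synthetic guide, with or without GTSF1 partner protein. Reactions contained 0.1 nM library, 1 nM piRISC and, where present, 500 nM GTSF1 in HEPES–potassium acetate buffer at 33 °C for 0–8 or 0–960 min. Reads were normalised to depth and to weakly complementary targets, three trials were pooled, and k3 was capped at 0.0001 min^-1. The pre-steady-state cleavage rate came from a burst-and-steady-state fit.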

Sequence	pre-steady-state target cleavage rate
UCCUCCUACUGCUUGCAUAGUAUUUUGUUA	0.0977 ± 0.016
UCCUGGUACACCUUGCAAAGUAUUUAGUUA	0.0646 ± 0.011
UCCUGGAACACCUUGCAAAGUAUUUAGUUA	0.0999 ± 0.015
UCCUGGUACAGCUUGCAUAGUAUUUAGGUUA	0.163 ± 0.044
UCCUGGAUGUGCUUGCUUAGUUUUUAGUUA	0.011 ± 0.0063
UCCUGCUACAGCUAUGCAUAGUAUUUAGUUA	0.257 ± 0.022
UCCUGCUUGUGCUUGCAUAGUAUUUAGUUA	0.13 ± 0.017
UCCUGGAUGAGCUAGGAUAGUAUUUAGUUA	0.131 ± 0.021
UCCUGGAUGUCCUUGCAAAGUAUUAAGUUA	0.0398 ± 0.0098
UCCUGGAUGUGCUAGCAUAGUAUUUUGUUA	0.0587 ± 0.011
UCCUGGAUGUCGAUGCAUAGUUUUUAGUUA	0.0108 ± 0.0042
UCCUGGAUGUCCUUGCAUAGUUUUUAGUUA	0.0125 ± 0.0057
UCCUGGAUGAGCAUGCUUAGUAUUUAGUUA	0.115 ± 0.011
UCCUGGAUGUGCUUGCUAAGUAUUUAGUUA	0.0146 ± 0.0062
UCCUGGUACAGCUUGCAUAUGUAUUUAGUUA	0.00566 ± 0.0049
UCCUGGAUGUGCUUGCAUAGUUAUUAGUUA	0.00903 ± 0.0055
UCCUGCUACAGCUUGCAUAGUGUUUAGUUA	0.197 ± 0.02
UCCUGGAACAGCUUGCAAAGUAUUUAGUUA	0.135 ± 0.0089
UCCUGGUACAGCUUGCAUAGUUUUUAGUUA	0.0505 ± 0.013
UCCUGGAACACCUUGGAUAGUAUUUAGUUA	0.153 ± 0.021

Sequence	pre-steady-state target cleavage rate
UCCUGCUACAGGUUGCAUAGUAUUUAGUAA	0.223 ± 0.024
UCCUGGAUGUCGUCGCAUAGUAUUUAGUUA	0.0893 ± 0.012
UCCUGGAUGAGCUUGCAUAGAUAUUUAGUUA	0.00786 ± 0.0038
UCCUGGAUGUCGUUGCAUAGUAUUCUAGUUA	0.18 ± 0.045
UCCUGGAUGUCCUUGCUUUGUAUUUAGUUA	0.00984 ± 0.0041
UCCUGGAUGUCCUUGCAAAGUAUUUAGUUA	0.0392 ± 0.0098
UCCUGGUACAGCUACGAUAGUAUUUAGUUA	0.15 ± 0.016
UCCUGGAUGUCCUUGCAUAGUAUUCAGUUA	0.0755 ± 0.018
UCCUGGAUCAGGAAGCAUAGUAUUUAGUUA	0.0634 ± 0.0094
UCCUGGAUGAGCUUGGAAAGUAUUUAGUUA	0.0843 ± 0.011
UCCUGGAACAGCUUGGAUAGUAUUUAGUAA	0.198 ± 0.023
UCCUGGAUCACCUUGCUUAGUAUUUAGUUA	0.176 ± 0.025
UCCUCCUACAGCUUGCAUAGUAUAAAGUUA	0.137 ± 0.023
UCCUGGAACAGCUUGCAUUGUUUUUAGUUA	0.0144 ± 0.0059
UCCUGGAUGAGCAUGCAUUGUAUUUAGUUA	0.0714 ± 0.013
UCCUGGAUCAGCUUGCAUAGAAUUUAGUUA	0.0368 ± 0.0086
UCCUGGAUGUCCUUGGAUAGUAUUUAGUAA	0.121 ± 0.019
UCCUGGAUCUGCUAGCAUAGUAUUUAGUUA	0.168 ± 0.014
UCCUGGAUGUGCUAGCAUAGUAUUUAGUAA	0.12 ± 0.017
UCCUGGUACAGCUUGGAAAGUAUUUAGUUA	0.111 ± 0.014

Same assay, conditions: auxiliary factor: none (no GTSF1)

Sequence	pre-steady-state target cleavage rate
UCCUCCUACUGCUUGCAUAGUAUUUUGUUA	0.00448 ± 0.0018
UCCUGGUACACCUUGCAAAGUAUUUAGUUA	0.0081 ± 0.0033
UCCUGGAACACCUUGCAAAGUAUUUAGUUA	0.0069 ± 0.0021
UCCUGGUACAGCUUGCAUAGUAUUUAGGUUA	0.00633 ± 0.0032
UCCUGGAUGUGCUUGCUUAGUUUUUAGUUA	0.00656 ± 0.0028
UCCUGCUACAGCUAUGCAUAGUAUUUAGUUA	0.0069 ± 0.0021
UCCUGCUUGUGCUUGCAUAGUAUUUAGUUA	0.00616 ± 0.0025
UCCUGGAUGAGCUAGGAUAGUAUUUAGUUA	0.00494 ± 0.0027
UCCUGGAUGUCCUUGCAAAGUAUUAAGUUA	0.00691 ± 0.0023
UCCUGGAUGUGCUAGCAUAGUAUUUUGUUA	0.00334 ± 0.0025
UCCUGGAUGUCGAUGCAUAGUUUUUAGUUA	0.0052 ± 0.002
UCCUGGAUGUCCUUGCAUAGUUUUUAGUUA	0.00594 ± 0.0021
UCCUGGAUGAGCAUGCUUAGUAUUUAGUUA	0.0087 ± 0.0027
UCCUGGAUGUGCUUGCUAAGUAUUUAGUUA	0.00546 ± 0.0023
UCCUGGUACAGCUUGCAUAUGUAUUUAGUUA	0.00451 ± 0.0033
UCCUGGAUGUGCUUGCAUAGUUAUUAGUUA	0.00639 ± 0.0025
UCCUGCUACAGCUUGCAUAGUGUUUAGUUA	0.00436 ± 0.0027
UCCUGGAACAGCUUGCAAAGUAUUUAGUUA	0.00796 ± 0.0019
UCCUGGUACAGCUUGCAUAGUUUUUAGUUA	0.00579 ± 0.0038
UCCUGGAACACCUUGGAUAGUAUUUAGUUA	0.00568 ± 0.0025

Sequence	pre-steady-state target cleavage rate
UCCUGCUACAGGUUGCAUAGUAUUUAGUAA	0.0054 ± 0.0028
UCCUGGAUGUCGUCGCAUAGUAUUUAGUUA	0.00436 ± 0.0024
UCCUGGAUGAGCUUGCAUAGAUAUUUAGUUA	0.00424 ± 0.0022
UCCUGGAUGUCGUUGCAUAGUAUUCUAGUUA	0.00434 ± 0.0027
UCCUGGAUGUCCUUGCUUUGUAUUUAGUUA	0.00458 ± 0.0025
UCCUGGAUGUCCUUGCAAAGUAUUUAGUUA	0.00687 ± 0.002
UCCUGGUACAGCUACGAUAGUAUUUAGUUA	0.00343 ± 0.0026
UCCUGGAUGUCCUUGCAUAGUAUUCAGUUA	0.00338 ± 0.0028
UCCUGGAUCAGGAAGCAUAGUAUUUAGUUA	0.00311 ± 0.0023
UCCUGGAUGAGCUUGGAAAGUAUUUAGUUA	0.00571 ± 0.0018
UCCUGGAACAGCUUGGAUAGUAUUUAGUAA	0.00431 ± 0.0019
UCCUGGAUCACCUUGCUUAGUAUUUAGUUA	0.008 ± 0.0023
UCCUCCUACAGCUUGCAUAGUAUAAAGUUA	0.00301 ± 0.0023
UCCUGGAACAGCUUGCAUUGUUUUUAGUUA	0.00334 ± 0.0023
UCCUGGAUGAGCAUGCAUUGUAUUUAGUUA	0.00843 ± 0.003
UCCUGGAUCAGCUUGCAUAGAAUUUAGUUA	0.00356 ± 0.002
UCCUGGAUGUCCUUGGAUAGUAUUUAGUAA	0.00376 ± 0.0019
UCCUGGAUCUGCUAGCAUAGUAUUUAGUUA	0.00596 ± 0.0019
UCCUGGAUGUGCUAGCAUAGUAUUUAGUAA	0.00339 ± 0.0027
UCCUGGUACAGCUUGGAAAGUAUUUAGUUA	0.00903 ± 0.0035
